Experiment: Plasmodium falciparum growth inhibition, primary screen, strain 3D7, DAPI fluorescence, 100 nL (AID 1184);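 further: parasites grown inside human red blood cells in medium with human serum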
Conditions: P. falciparum 3D7 growth, 3 d, higher = more signal

Structure (SMILES) | z-score
COCCOC(=O)N1C(=O)[C@@]2(c3cc(C#CC4(O)CCCCCC4)ccc31)[C@H](C(=O)N1CCCCCCC1)[C@H]1C(=O)O[C@H](c3ccccc3)[C@H](c3ccccc3)N1[C@@H]2c1ccccc1OCCO | -2.39
CCOC(=O)[C@H]1C/C=C/C[C@H](C(=O)OCC)C(=O)O[C@H]2[C@@H](OC)O[C@H](CO)[C@@H](OC(=O)Nc3ccc4c(c3)OCO4)[C@@H]2OC1=O | -1.95
C#CCN(C(/C=C/c1ccccc1)CO)C(C(=O)O)c1ccccc1 (stereo not given) | -2.23
COCC(=C=CC[C@@H](O)c1ccc(CO)o1)CCO | -1.61
O=C1O[C@H](c2ccccc2)[C@H](c2ccccc2)N2[C@H]1[C@@H](C(=O)O)[C@]1(C(=O)Nc3ccc(C#CC4(O)CCCCCC4)cc31)[C@H]2c1ccc(OCCO)cc1 | 0.362
C=CCOC(=O)[C@H]1[C@@H]2C(=O)O[C@@H](c3ccccc3)[C@@H](c3ccccc3)N2[C@@H](c2ccc(OCCOC(=O)[C@@H]3C[C@@H]4C(=O)NCC(=O)N4[C@@H]3c3ccc(O)cc3)cc2)[C@]12C(=O)Nc1ccccc12 | -1.86
COCCOC(=O)N1C(=O)[C@@]2(c3ccccc31)[C@H](c1ccc(O)cc1)N1[C@H](c3ccccc3)[C@H](c3ccccc3)OC(=O)[C@H]1[C@@H]2C(=O)N1CCc2cc(OC)c(OC)cc2C1 | -1.27
CCOC(=O)C1=C[C@@H](C(C)C)N(S(=O)(=O)c2ccc(C)cc2)[C@H]1c1ccc(C(C)C)cc1 | -1.46
C=C[C@H](C)[C@@H](O)c1ccc(O)c2ccccc12 | -0.935
O=C1C[C@@](C(=O)NC2CC2)(c2ccc([N+](=O)[O-])cc2)[C@@H](c2ccc(CO)cc2)N1CC12CC3CC(CC(C3)C1)C2 | -0.909
O=c1cccc(CCc2ccccc2)o1 | 2.16
C=CC[C@@]1(C(=O)O)N=C(c2ccc(OCCCO)cc2)O[C@@H]1c1ccccc1N=[N+]=[N-] | -0.814
O=c1cccc(C=Cc2ccccc2)o1 | -0.907
CC(=O)NCCCC[C@@H]1NC(=O)[C@H]2C[C@@H](C(=O)NCCCCCC[N+](C)(C)C)[C@@H](c3cccc(OCCO)c3)N2C1=O | -1.26
CC1=C2[C@@H](CCc3ccccc3)OB(O)C[C@@H]2n2c(=O)n(-c3ccccc3)c(=O)n2C1 | 1.65
[N-]=[N+]=Nc1ccccc1[C@H]1OC(c2ccc(OCCCO)cc2)=N[C@@]1(CCS(=O)(=O)c1ccccc1)C(=O)O | -1.46
COC(=O)[C@@]1(Cc2ccc(OC)cc2)[C@H]2c3cc(C(=O)N4CCCC4)n(Cc4cc(F)cc5c4OCOC5)c3C[C@H]2CN1C(=O)c1ccccc1 | -1.72
COc1ccc(C#Cc2ccc3c(c2)[C@]2(C(=O)N3)[C@H](c3ccc(O)cc3)N3[C@H](c4ccccc4)[C@H](c4ccccc4)OC(=O)[C@H]3[C@@H]2C(=O)NC[C@H](O)c2ccccc2)cc1 | -1.05

Structure (SMILES) | z-score
CCCNC(=O)[C@@H]1c2ccccc2C(=O)N(Cc2ccccc2)[C@H]1c1ccc(CO)cc1 | -1.62
COC(=O)C[C@H]1O[C@]2(C(=O)N(Cc3ccccc3)c3ccc(NC(C)=O)cc32)[C@@H](C)[C@@H]1[Si](C)(C)c1ccc(OC)cc1 | -3.05
CC(C)NC(=O)[C@@H]1c2ccccc2C(=O)N(Cc2ccccc2Cl)[C@H]1c1ccc(CO)cc1 | -0.842
COc1ccc(C#Cc2ccc3c(c2)[C@]2(C(=O)N3)[C@H](c3ccc(O)cc3)N3[C@H](c4ccccc4)[C@H](c4ccccc4)OC(=O)[C@H]3[C@@H]2C(=O)N2CCCCCCC2)cc1 | -2.08
O=C1C2C=CC(C(O)c3ccc(F)cc3)N(Nc3ccccc3)C2C(=O)N1c1ccccc1 (stereo not given) | 0.191
NC(=O)NCC#Cc1ccc2c(c1)[C@]1(C(=O)N2)[C@H](C(=O)NC[C@H](O)c2ccccc2)[C@H]2C(=O)O[C@H](c3ccccc3)[C@H](c3ccccc3)N2[C@@H]1c1ccc(O)cc1 | 0.872
COC(=O)C1=CC(CCCO)=CC(C2CC2)N(Cc2sc3ccccc3c2Cl)C=C1C(=O)OC (stereo not given) | -2.02
O=C1O[C@H](c2ccccc2)[C@H](c2ccccc2)N2[C@H]1[C@@H](C(=O)N1CCN(c3ncccn3)CC1)[C@]1(C(=O)Nc3ccccc31)[C@H]2c1ccc(OCCO)cc1 | -2.39
Cc1ccccc1C(O)C1C=CC2C(=O)N(C)C(=O)C2N1N1CCCCC1 (stereo not given) | 0.737
O=C(CS)NCCCCCCNC(=O)[C@H]1C[C@H]2C(=O)N3CCC[C@H]3C(=O)N2[C@H]1c1cccc(OCCO)c1 | -0.0979
CCCC[C@@H]1C[C@H]1[C@@H](NC(=O)c1ccc(-c2ccccc2)cc1)c1ccc(-c2ccccc2)cc1 | -1.05
C=CC(COC(C)=O)NS(=O)(=O)c1ccc(Br)cc1 (stereo not given) | 1.95
O=C1C2C=CC(C(O)c3ccc(B(O)O)cc3)N(Nc3ccccc3)C2C(=O)N1c1ccccc1 (stereo not given) | -0.545
C=CC[C@]1(C(=O)N2CCOCC2)N=C(c2ccc(OCCCO)cc2)O[C@H]1c1ccccc1 | -0.887
COCCCNC(=O)[C@@]1(C)c2ccccc2C(=O)N(Cc2cc(C(F)(F)F)cc(C(F)(F)F)c2)[C@H]1c1ccc(CO)cc1 | -0.577
COc1ccc(C(=O)Nc2cccc(CN3C(=O)[C@]4(O[C@H](CC(=O)N5CCC[C@H]5CO)[C@@H]([Si](C)(C)c5ccc(OC)cc5)[C@@H]4C)c4ccccc43)c2)cc1 | -1.34
[N-]=[N+]=NCc1ccccc1C[C@@]1(C(=O)NCC(O)CO)N=C(c2ccc(OCCCO)cc2)O[C@@H]1c1ccccc1CN=[N+]=[N-] (stereo not given in full) | -2.01
